# According to PubChem BioAssay AID540345 (The Scripps Research Institute Molecular Screening Center, 2011):
# Values without a mark were called inactive. The rule behind the calls is not given here.
# System: Phorbol Ester
# Assay: off-target binding and CYP inhibition panel, profiling panel, selectivity assay for GPR7 antagonist project, biochemical, Ricerca HitProfilingScreen, CYP450, set 2 (AID 540345)
# Settings: Ricerca radioligand binding/CYP panel, at 10 µM, hits give high values
structure (smiles),measurement,value
COc1ccc(Oc2c(Cl)cnn(C3c4ccccc4-c4ccccc43)c2=O)cc1,inhibition,0%
